This is an account of results in PubChem BioAssay.

Each structure is given as a SMILES string.

The assay can be described thus: blood-stage malaria parasite viability loss – strain 3D7, DAPI fluorescence, 100 nL, primary screen (AID 1184).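 Further: parasites grown inside human red blood cells in medium with human serum.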 The following applies: P. falciparum 3D7 growth, 3 d, higher = more signal.
In turn, `CO[C@H]1COC(=O)CC=C[C@H](C)COC(=O)[C@@H](OCc2ccccc2)C=C[C@@H]1C` came in with a z-score of -1.58.
Compound `CCN1C(C)=C(C(=O)OC)[C@@H](c2ccccc2)N2C(=O)[C@@]3(C(=O)OC)O[C@@]12[C@@H]1C(=O)N(c2ccccc2)C(=O)[C@@H]13` showed a z-score of -0.425.
Under `C#CCCCON=C1C[C@@H](O)[C@@H](O)[C@@H]2[C@@H]3C(=O)N(Cc4ccc5c(c4)OCO5)C(=O)[C@@H]3CC[C@H]12` stands 0.594; under `COc1cc([C@@H]2N[C@H](C(=O)O)Cc3c2[nH]c2ccccc32)cc(OC)c1OC`, -0.0372.
Under `CO[C@H]1COC(=O)[C@H](C)COC(=O)[C@H](Cc2ccccc2)NC(=O)CC=C[C@H]1C` stands 0.724; under `CO[C@@H]1COC(=O)[C@H](C)NC(=O)CC=C[C@@H](C)[C@H](NS(=O)(=O)c2ccc(C)cc2)COC(=O)CC=C[C@@H]1C`, 0.635; under `O=C(O)[C@@H]1Cc2c([nH]c3ccccc23)[C@@H](c2ccccc2)N1`, -0.421.
The same measure for `CO[C@H]1COC(=O)CC=C[C@H](C)[C@@H](OC)COC(=O)[C@H](Cc2ccccc2)NC(=O)CC=C[C@@H]1C`: 0.0429.
For `C[C@@H]1NC(=O)CC=C[C@@H](C)[C@@H]2C=C[C@H](O)[C@@H](COC(=O)[C@H](C)NC(=O)CC=C[C@@H](C)[C@@H]3C=C[C@H](O)[C@@H](COC1=O)O3)O2`, the z-score is -1.47.
`CCC(=O)[C@]12O[C@@]3([C@@H]4C(=O)OCC[C@@H]41)N(CC)C(C)=C(C(=O)OC)[C@@H](c1ccccc1)N3C2=O`: the z-score is -1.06.
Under `CO[C@H]1COC(=O)CC=C[C@@H](C)COC(=O)[C@@H](C)NC(=O)CC=C[C@@H]1C` stands -0.437; under `C=CCc1cccc([C@@H]2[C@@H](C)CC[C@H]3C(=O)N4[C@H](c5cccc(CC=C)c5)[C@@H](C)CC[C@H]4C(=O)N23)c1`, -0.729; under `CCN1C(C)=C(C(=O)OC)[C@@H](c2ccccc2)N2C(=O)[C@@]3(C(=O)OC)O[C@@]12[C@@H]1C(=O)N(C)C(=O)[C@@H]13`, -0.138.
Under `CO[C@H]1COC(=O)[C@@H](OCc2ccccc2)C=C[C@H](C)[C@@H](OC)COC(=O)[C@H](OCc2ccccc2)C=C[C@@H]1C` stands 0.313; under `CO[C@H]1COC(=O)[C@H](CCSC)NC(=O)CC=C[C@@H](C)COC(=O)[C@@H](OCc2ccccc2)C=C[C@@H]1C`, -0.115.
Under `CO[C@H]1COC(=O)[C@H](C)NC(=O)CC=C[C@@H](C)[C@H](NS(=O)(=O)c2ccc(C)cc2)COC(=O)CC=C[C@@H]1C` stands -0.266; under `CCC(=O)[C@]12O[C@@]3([C@@H]4C(=O)OCC[C@@H]41)N(Cc1ccccc1)C(C)=C(C(=O)OC)[C@@H](c1ccccc1)N3C2=O`, 1.24.
`CO[C@@H]1COC(=O)[C@H](COCc2ccccc2)NC(=O)CC=C[C@@H](C)[C@H](OC)COC(=O)[C@H](COCc2ccccc2)NC(=O)CC=C[C@H]1C` came in with a z-score of -0.989.
Under `Cc1ccc(S(=O)(=O)N[C@H]2COC(=O)CC=C[C@H](C)COC(=O)N[C@@H](C)C(=O)CC=C[C@@H]2C)cc1` stands -1.23; under `C[C@@H]1C=CCC(=O)OC[C@H]2O[C@@H](C=C[C@@H]2O)[C@H](C)C=CCC(=O)OC[C@H]2O[C@H]1C=C[C@@H]2O`, -2.25.
The same measure for `COc1cccc([C@@H]2[C@@H](C)CC[C@H]3C(=O)N(C)[C@@H](C(C)C)C(=O)N23)c1`: 0.451; for `CC(=O)Nc1ccc([C@H]2[C@H](C)CC[C@H]3C(=O)N4[C@@H](CC[C@@H](C)[C@@H]4c4ccc(NC(C)=O)cc4)C(=O)N32)cc1`: 0.179; for `C[C@@H]1CC[C@H]2C(=O)N3[C@@H](CC[C@@H](C)[C@@H]3c3cccc(N4CCOCC4)c3)C(=O)N2[C@H]1c1cccc(N2CCOCC2)c1`: -0.529.
Under `COc1cccc([C@@H]2[C@@H](C)CC[C@H]3C(=O)N4[C@H](c5cccc(OC)c5)[C@@H](C)CC[C@H]4C(=O)N23)c1` stands 0.137; under `C[C@H]1COC(=O)[C@H](Cc2ccccc2)NC(=O)[C@@H](C)COC(=O)[C@H](Cc2ccccc2)NC1=O`, -0.703.
For `CO[C@@H]1COC(=O)[C@@H]2CCCN2C(=O)CC=C[C@@H](C)[C@H](OC)COC(=O)[C@@H]2CCCN2C(=O)CC=C[C@H]1C`, the z-score was determined as 0.583.
The same measure for `CO[C@@H]1COC(=O)[C@H](C)NC(=O)CC=C[C@@H](C)[C@H](OC)COC(=O)[C@H](C)NC(=O)CC=C[C@H]1C`: 0.363; for `COC(=O)C1=C(C)N(Cc2ccccc2)c2c(C(=O)OC)c(C(=O)OC)c(C(=O)OC)c(=O)n2[C@@H]1c1ccccc1`: 0.149.
With `COc1cccc([C@H]2N[C@H](C(=O)O)CC[C@@H]2C)c1`, the z-score is -1.4.
As to `CO[C@H]1COC(=O)CC=C[C@H](C)[C@@H](OC)COC(=O)CC=C[C@@H]1C`, the z-score worked out at 0.648.
Under `CCN1C(C)=C(C(=O)OC)[C@@H](c2ccccc2)N2C(=O)[C@](O)(C(=O)OC)[C@@H](c3ccccc3)C(C(C)=O)=C12` stands -1.56; under `CO[C@H]1COC(=O)[C@H](Cc2ccccc2)NC(=O)CC=C[C@@H](C)[C@H](OC)COC(=O)CC=C[C@@H]1C`, 0.0348.
The same measure for `CO[C@@H]1COC(=O)CC=C[C@H](C)COC(=O)[C@H](Cc2ccccc2)NC(=O)CC=C[C@H]1C`: 0.684.
The same measure for `C[C@@H]1CC[C@H]2C(=O)N3CCC[C@H]3C(=O)N2[C@H]1c1ccc(Br)cc1`: 0.371.
`C[C@@H]1CC[C@H]2C(=O)N3[C@@H](CC[C@@H](C)[C@@H]3c3cccc(N4CCOCC4)c3)C(=O)N2[C@H]1c1cccc(Br)c1` showed a z-score of 0.656.
